Key:
Experiment in all cases: cross-linking mass spectrometry
Conditions in all cases: not determined
COPS3 = COPS3 (UniProt Q9UNS2)
COPS7B = COPS7B (UniProt Q9H9Q2)
ELOB = ELOB (UniProt Q15370)
UniProt Q15370, sequence (Q15370 whole entry): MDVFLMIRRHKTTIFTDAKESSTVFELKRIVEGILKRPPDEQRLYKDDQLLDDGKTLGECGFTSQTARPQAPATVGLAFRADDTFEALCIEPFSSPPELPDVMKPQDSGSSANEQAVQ

UniProt Q9UNS2, sequence (Q9UNS2 whole entry): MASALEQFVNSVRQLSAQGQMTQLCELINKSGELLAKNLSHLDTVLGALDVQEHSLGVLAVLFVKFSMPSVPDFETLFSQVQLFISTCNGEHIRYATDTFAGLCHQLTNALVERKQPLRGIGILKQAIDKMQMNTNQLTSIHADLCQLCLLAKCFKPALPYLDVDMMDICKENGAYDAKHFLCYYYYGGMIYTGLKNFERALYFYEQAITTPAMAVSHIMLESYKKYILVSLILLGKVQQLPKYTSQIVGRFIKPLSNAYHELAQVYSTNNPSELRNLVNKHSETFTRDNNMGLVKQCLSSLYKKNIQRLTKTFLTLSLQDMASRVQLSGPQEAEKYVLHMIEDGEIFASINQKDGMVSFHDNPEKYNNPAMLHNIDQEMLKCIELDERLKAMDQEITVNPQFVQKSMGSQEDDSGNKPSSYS
GPS1, sequence (Q13098 whole entry): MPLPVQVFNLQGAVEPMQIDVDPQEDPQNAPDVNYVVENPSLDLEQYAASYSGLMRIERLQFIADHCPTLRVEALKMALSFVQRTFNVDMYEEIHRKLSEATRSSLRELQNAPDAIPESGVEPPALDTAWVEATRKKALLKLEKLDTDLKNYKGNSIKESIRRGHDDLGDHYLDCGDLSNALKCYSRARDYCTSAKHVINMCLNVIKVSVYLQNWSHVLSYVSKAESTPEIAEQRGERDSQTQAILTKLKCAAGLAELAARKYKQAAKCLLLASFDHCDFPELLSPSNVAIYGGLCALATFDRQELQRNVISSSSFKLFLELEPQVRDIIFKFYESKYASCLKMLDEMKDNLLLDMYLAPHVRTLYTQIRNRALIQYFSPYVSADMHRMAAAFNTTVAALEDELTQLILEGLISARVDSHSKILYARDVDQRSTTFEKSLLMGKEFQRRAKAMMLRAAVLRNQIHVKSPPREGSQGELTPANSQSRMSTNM
COPS2, sequence (P61201 whole entry): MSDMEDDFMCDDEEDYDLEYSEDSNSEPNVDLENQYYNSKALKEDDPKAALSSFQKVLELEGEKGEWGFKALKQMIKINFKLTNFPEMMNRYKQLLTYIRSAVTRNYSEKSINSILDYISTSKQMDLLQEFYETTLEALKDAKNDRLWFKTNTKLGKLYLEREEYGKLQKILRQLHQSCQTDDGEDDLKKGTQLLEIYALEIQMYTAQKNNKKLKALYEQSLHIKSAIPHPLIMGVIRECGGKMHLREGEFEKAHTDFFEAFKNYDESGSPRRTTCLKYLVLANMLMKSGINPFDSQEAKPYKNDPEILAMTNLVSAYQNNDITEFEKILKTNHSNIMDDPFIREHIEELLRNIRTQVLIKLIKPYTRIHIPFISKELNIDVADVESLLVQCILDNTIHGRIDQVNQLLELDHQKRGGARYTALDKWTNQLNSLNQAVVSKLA
UniProt Q9H9Q2, sequence (Q9H9Q2 whole entry): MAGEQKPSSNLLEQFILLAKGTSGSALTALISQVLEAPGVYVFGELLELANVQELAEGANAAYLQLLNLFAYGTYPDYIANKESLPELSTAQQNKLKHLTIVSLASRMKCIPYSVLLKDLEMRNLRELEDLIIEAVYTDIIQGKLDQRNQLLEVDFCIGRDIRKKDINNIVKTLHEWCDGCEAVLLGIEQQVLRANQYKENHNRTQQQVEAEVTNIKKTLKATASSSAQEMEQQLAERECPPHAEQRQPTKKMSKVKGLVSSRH

Row | Substance | cross-linked residues (COPS3) | cross-linked residues (COPS7B) | cross-linked residues (ELOB)
1 | COPS2, P61201 | K426 - K243 | K426 - K199 | –
2 | GPS1, Q13098 | K467 - K406 | – | K158 - K19
